A549 viability: A549 cytotoxicity, counter-screen for Nrf2 inhibitors; actives 0.16% (n = 390,000); A549 ARE-Fluc cells, CellTiter-Fluor viability, 18-24 h; Potency, µM (series often up to 46 µM), usual class: inhibitors
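Cytotoxicity counterscreen: CellTiter-Fluor fluorescence was measured in A549 ARE_Fluc cells after 18-24 h of compound exposure in a concentration series. The subsequent BugLite luminescent read reports ARE-luciferase activity.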
Giardia killer: Giardia lamblia killing | Giardia lamblia trophozoite viability | activity change, % at 7.66 µM, hits read low | actives 0.15% (n = 340,000); in the data active = activity change below about -80%; inconclusive = between about -30% and that limit;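 note: parasites exposed to compound for two days anaerobically before the ATP read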
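Giardia trophozoites, 100 cells per well, were exposed to compounds for 48 hrs at 37 deg C under anaerobic conditions; viability was then read as ATP content by bioluminescence after 15-30 min at room temperature.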
mIDH1 inhibitor: blocks human mutant IDH1 R132H enzyme. O75874. IDH1-R132H enzyme, NADPH consumption, diaphorase/resazurin fluorescence. Potency, µM (titrated, usually from 76.6 µM), usual class: inhibitors. actives 0.093% (n = 390,000); note: nearly all actives have a fitted effect of over 65% in size
Target sequence (O75874 whole entry R132H, stated change not applied): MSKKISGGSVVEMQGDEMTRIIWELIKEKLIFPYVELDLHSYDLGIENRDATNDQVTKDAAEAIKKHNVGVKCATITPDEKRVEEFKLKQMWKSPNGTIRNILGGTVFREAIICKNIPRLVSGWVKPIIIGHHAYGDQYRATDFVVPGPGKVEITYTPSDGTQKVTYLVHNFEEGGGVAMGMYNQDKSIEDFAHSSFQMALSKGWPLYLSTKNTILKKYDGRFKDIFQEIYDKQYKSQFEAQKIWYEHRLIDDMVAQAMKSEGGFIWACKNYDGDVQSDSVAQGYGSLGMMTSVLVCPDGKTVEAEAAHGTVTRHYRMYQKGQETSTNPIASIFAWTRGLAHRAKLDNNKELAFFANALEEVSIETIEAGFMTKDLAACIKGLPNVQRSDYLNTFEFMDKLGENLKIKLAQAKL
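IDH1-R132H (0.5 ug/mL dispensed) in pH 7.5 Tris buffer was preincubated 30 min with compound, then given a substrate mix of 0.016 mM NADPH and 2 mM alpha-KG for 80 min at room temperature; remaining NADPH was read by diaphorase/resazurin fluorescence.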
Apoferritin bind: candidate novel general anesthetic via apoferritin binding; P02791; apoferritin/1-aminoanthracene competitive binding, fluorescence; Potency, µM (titrated, usually from 77.5 µM), most hits filed as inhibitors; actives 0.074% (n = 350,000); note: nearly all actives have a fitted effect of over 20% in size
Target sequence (P02791 2-175 limits assumed): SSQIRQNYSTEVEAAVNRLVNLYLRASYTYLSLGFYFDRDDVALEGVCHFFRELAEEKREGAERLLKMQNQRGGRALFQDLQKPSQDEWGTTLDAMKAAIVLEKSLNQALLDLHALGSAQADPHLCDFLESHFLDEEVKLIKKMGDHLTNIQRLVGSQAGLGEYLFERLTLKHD
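Steps: apoferritin (10 uM) was premixed with half-saturated 1-AMA in PBS, compounds were pin-transferred, plates stood 10 min at room temperature, fluorescence was read at 380/535 nm, and curves were fitted with a Hill equation.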
Nrf2 block: inhibitors of Nrf2 signaling; AID 504444; Potency, µM (highest dose often 46 µM), usual class: inhibitors; A549 ARE-Fluc reporter, luciferase luminescence, 18-24 h; actives 2.1% (n = 360,000); note: nearly all actives have a fitted effect of over 60% in size
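In this cell-based qHTS, ARE-driven firefly luciferase in A549 cells reports Nrf2 activity; the luminescent signal after BugLite lysis is the measured value, with a prior CellTiter-Fluor read for cell health.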
Nrf2 ARE act: activates Nrf2 signaling | AREc32 ARE-luciferase reporter (MCF7-derived line), luminescence, 24 h | Potency, µM (top dose mostly 46.1 µM), hits mostly activators | actives 0.31% (n = 410,000) | AID 624171; note: nearly all actives have a fitted effect of over 65% in size
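Nrf2 activation is followed as ARE-luciferase induction in the AREc32 line after one day of compound treatment; luminescence is read with Steady-Glo.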
A number is an active result; ! = a repeat was not active. Rows were chosen to be rich in hits. Some 2.3% of all compounds tested hit in one or more screens of this group. Unless noted, calls come from the whole dose curve; as a rule, active = well fitted curve in the direction sought with a large enough effect; inconclusive = small, poorly fitted or top-dose-only effect, or another doubt; inactive = no such curve, though single readings can be large; an effect the other way counts as inactive or inconclusive.

Results for Nc1ncnc2c1C(c1ccccc1)c1c(ccc3ccccc13)O2 (configuration not stated) ?
A549 viability: inconclusive; Giardia killer: inactive; Nrf2 block: 18µM!; Nrf2 ARE act: inactive

How did Cc1noc2ncnc(NCc3cccc(Cl)c3)c12 do in these assays?
A549 viability: inactive; mIDH1 inhibitor: inactive; Apoferritin bind: inactive; Nrf2 block: inconclusive; Nrf2 ARE act: inactive

How did O=c1cc(CN2CCCc3ccccc32)nc2sccn12 do in these assays?
A549 viability: inactive; Giardia killer: inactive; mIDH1 inhibitor: inactive; Apoferritin bind: inactive; Nrf2 block: inactive; Nrf2 ARE act: inactive

Results for Cc1ccc(C)c(NS(=O)(=O)c2ccc3c4c(cccc24)C(=O)N3)c1 ?
A549 viability: inactive; mIDH1 inhibitor: inactive; Apoferritin bind: inactive; Nrf2 block: 18.4µM; Nrf2 ARE act: inactive

How did C/C(N)=C(/C#N)C(=O)CSc1nn(-c2ccc(Cl)cc2)c(=S)s1 do in these assays?
A549 viability: inactive; Giardia killer: inactive; mIDH1 inhibitor: inactive; Apoferritin bind: inactive; Nrf2 block: inactive; Nrf2 ARE act: inactive

What do the screens show for `O=C(CC(=O)c1ccccc1)c1ccccc1`?
A549 viability: inactive; Giardia killer: inactive; mIDH1 inhibitor: inactive; Apoferritin bind: inactive; Nrf2 block: inactive; Nrf2 ARE act: 14.1µM

What do the screens show for `CSc1nsc(N/N=C/c2ccccc2)c1C#N`?
A549 viability: inactive; Giardia killer: inactive; mIDH1 inhibitor: inactive; Apoferritin bind: inactive; Nrf2 block: inactive; Nrf2 ARE act: inactive

What do the screens show for `Cc1cccc(N2CCN(CC(=O)Nc3ccccc3[N+](=O)[O-])CC2)c1C`?
A549 viability: inactive; Giardia killer: inactive; mIDH1 inhibitor: inactive; Apoferritin bind: inactive; Nrf2 block: 21µM; Nrf2 ARE act: inactive

Results for CC12CCC(C)(c3nc4ccccc4nc31)C2(C)C ?
A549 viability: inactive; Giardia killer: inactive; mIDH1 inhibitor: inactive; Apoferritin bind: inactive; Nrf2 block: inactive; Nrf2 ARE act: inactive

How did CCCCCCCCC(=O)N/N=C/c1ccccn1 do in these assays?
A549 viability: inactive; Giardia killer: inactive; mIDH1 inhibitor: inactive; Apoferritin bind: 13µM; Nrf2 block: inconclusive; Nrf2 ARE act: inactive

How did Cc1ccccc1-c1cnc(C(O)c2ccc(Cl)cc2)[nH]1 (configuration not stated) do in these assays?
Nrf2 ARE act: inactive

Results for O=C(Cn1cnc2onc(-c3ccc(F)cc3)c2c1=O)Nc1ccc(F)c(Cl)c1 ?
A549 viability: inactive; mIDH1 inhibitor: inactive; Apoferritin bind: inactive; Nrf2 block: inconclusive; Nrf2 ARE act: inactive

What do the screens show for `CCC(=O)N1CCN(c2ccc(Cl)cc2NC(=O)c2ccc([N+](=O)[O-])o2)CC1`?
A549 viability: inactive; Giardia killer: -101; mIDH1 inhibitor: inactive; Apoferritin bind: inactive; Nrf2 block: inactive; Nrf2 ARE act: 11µM

What do the screens show for `CN(C)S(=O)(=O)c1cccc(NC(=O)CCc2nc3sc4c(c3c(=O)[nH]2)CCCC4)c1`?
A549 viability: inactive; Giardia killer: inactive; mIDH1 inhibitor: inactive; Nrf2 block: 16µM; Nrf2 ARE act: inactive

Results for C=CCN(c1ccc(F)cc1)S(=O)(=O)c1cc(C(=O)NC2CCC(O)CC2)ccc1Cl (configuration not stated) ?
A549 viability: inactive; Giardia killer: inactive; mIDH1 inhibitor: inactive; Nrf2 block: 16µM; Nrf2 ARE act: inactive

What do the screens show for `O=C(Nc1ccc2nc(SCC(=O)N3CCCC3)sc2c1)c1cccc(Br)c1`?
A549 viability: inactive; mIDH1 inhibitor: inactive; Apoferritin bind: inactive; Nrf2 block: 18µM; Nrf2 ARE act: inactive

How did CCN1C(=O)c2cccc3c(S(=O)(=O)N(C(C)=O)c4ccc(OC(C)=O)cc4)ccc1c23 do in these assays?
A549 viability: inactive; Giardia killer: inactive; mIDH1 inhibitor: inactive; Nrf2 block: 26µM; Nrf2 ARE act: inactive

What do the screens show for `O=C(Nc1ccccc1)c1ccc(S(=O)(=O)NCc2cccnc2)cc1`?
A549 viability: inactive; Giardia killer: inactive; mIDH1 inhibitor: inactive; Apoferritin bind: inactive; Nrf2 block: 13µM; Nrf2 ARE act: inactive

How did Cc1ccc(C(=S)N2CCN(Cc3ccccc3)CC2)cc1 do in these assays?
A549 viability: inconclusive; Giardia killer: inactive; mIDH1 inhibitor: inactive; Apoferritin bind: inactive; Nrf2 block: inactive; Nrf2 ARE act: inactive

How did CCOC(=O)C(CC)Sc1nnc2[nH]c(=O)cc(C)n12 (configuration not stated) do in these assays?
A549 viability: inactive; mIDH1 inhibitor: inactive; Apoferritin bind: inactive; Nrf2 ARE act: inactive

What do the screens show for `COc1ccc(CN(C)C(=O)CNC(=O)Cc2cccc3ccccc23)c(OC)c1OC`?
A549 viability: inactive; Giardia killer: inactive; mIDH1 inhibitor: inactive; Apoferritin bind: inactive; Nrf2 block: inactive; Nrf2 ARE act: inactive

What do the screens show for `CCN(CC)C(=O)CSc1nnc(COc2ccc(OC)cc2)n1N`?
A549 viability: inactive; Giardia killer: inactive; mIDH1 inhibitor: inactive; Apoferritin bind: inactive; Nrf2 block: inactive; Nrf2 ARE act: inactive

How did CNc1nc2c(c(=O)n(C)c(=O)n2C)n1CCCc1ccccc1 do in these assays?
A549 viability: inactive; Giardia killer: inactive; mIDH1 inhibitor: inactive; Apoferritin bind: inactive; Nrf2 block: inconclusive; Nrf2 ARE act: inactive

What do the screens show for `CC(=O)Nc1ccc(S(=O)(=O)N2CCN=C2SCc2cccc(C)c2)cc1`?
A549 viability: inactive; Giardia killer: inactive; mIDH1 inhibitor: inactive; Apoferritin bind: inactive; Nrf2 block: inconclusive; Nrf2 ARE act: inactive

Results for COc1ccc(NC(=O)Nc2ccc(Cc3ccncc3)cc2)cc1OC ?
A549 viability: inactive; Giardia killer: inactive; mIDH1 inhibitor: inactive; Apoferritin bind: inconclusive; Nrf2 block: inconclusive; Nrf2 ARE act: inactive

What do the screens show for `COc1ccc(C2CC(c3cccc(C(F)(F)F)c3)=NN2c2ccc(S(N)(=O)=O)cc2)cc1` (configuration not stated)?
A549 viability: inactive; Giardia killer: inactive; mIDH1 inhibitor: inactive; Nrf2 block: 23µM; Nrf2 ARE act: inactive

Results for CC(/C=C/c1ccccc1)=N\Nc1nc2c(c(=O)[nH]c(=O)n2C)n1CCO ?
A549 viability: inactive; Giardia killer: inactive; mIDH1 inhibitor: inactive; Apoferritin bind: inactive; Nrf2 block: inactive; Nrf2 ARE act: inactive

What do the screens show for `CC(C)(CNc1ccc(S(=O)(=O)C(F)(F)F)cc1[N+](=O)[O-])N1CCOCC1`?
A549 viability: inactive; Giardia killer: inactive; mIDH1 inhibitor: inactive; Apoferritin bind: inactive; Nrf2 block: 23µM; Nrf2 ARE act: inactive
